Results from PubChem BioAssay AID504384 (National Center for Advancing Translational Sciences (NCATS), 2011).
Calls of active or inactive are those of the source.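 Rule for the calls: active = compound that blocked FSH-driven cAMP in FSH receptor cells, giving a fitted IC50; inactive = the rest.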

target: Follicle-stimulating hormone receptor (Homo sapiens) (UniProt P23945); experiment: Counterscreen for antagonists of the thyroid stimulating hormone receptor: ELISA activity in a Follicle Stimulating Hormone receptor cell line; conditions: HEK293-FSHR, FSH-induced cAMP ELISA chemiluminescence
Source text: TSH is an alpha/beta heterodimeric glycoprotein hormone secreted from the anterior pituitary gland which belongs to the glycoprotein hormone family. The actions of TSH are mediated by a seven-transmembrane receptor, which upon TSH binding couples preferentially to the G-alpha (s) protein (Gs), resulting in activation of adenylate cyclase and increase in cyclic adenosine 3', 5' monophosphate (cAMP). The TSH receptor (THSR) is mainly expressed in thyroid follicular cells and regulates their growth and function. This cell based assay was conducted on a TSHR transfected HEK 293 cell line, measuring cAMP stimulation using antibody-based Homogeneous Time Resolved Fluorescence (HTRF). Our goal is to identify small molecules that will inhibit (antagonize) the thyroid-stimulating hormone receptor (TSHR), a member of the 7 transmembrane-spanning receptor (7TMR) family of cell surface receptors. TSHR-mediated hyperthyroidism is important in thyroid pathology. The development of small molecule antagonists of TSHR may lead to therapeutic approaches for TSHR-mediated hyperthyroidism caused by constitutively activating mutations or stimulating auto-antibodies associated with Graves' disease. Graves' disease is the leading cause of hyperthyroidism and is caused by autoantibodies that stimulate TSHR (TsAbs) causing thyroid growth and unregulated overproduction of thyroid hormones and existing treatments have liabilities (agranulocytosis). In addition, TSHRs are known to be expressed in multiple extrathyroidal tissues including bone, brain, kidney, testis, fat and cells of the immune system but the role of the TSHR in these tissues is not clear. Therefore, TSHR antagonists/inverse agonists could be used as probes of extrathyroidal TSHR function. Finally, TSHR inverse agonists, which are a subclass of antagonists that inhibit agonist-independent (or basal or constitutive) TSHR signaling, could be used to inhibit TSH-independent signaling in patients with recurrent or metastatic thyroid cancer who are receiving thyroid hormone to suppress TSH. In order to confirm specificity of the compounds to the TSHR, a confirmatory assay was conducted on a similar family member, the Follicle Stimulating Hormone (FSH) receptor, transfected into a HEK 293 cell line, using an orthogonal detection technology to measure cAMP stimulation: an ELISA based cAMP competition assay using cAMP-Screen Direct System (Applied Biosystems, Foster City, CA).
Transiently transfected HEK-EM 293 cells or cells stably expressing FSHR were seeded into 96-well plates at a density of 7 x10^4 cells per well in DMEM containing 10% FBS. Cells were cultured for 24 h before incubation for 20 min in HBSS/10 mM HEPES (pH 7.4). To determine the effect of the compound on FSH induced FSHR activity, cells were incubated for 20 min with the compound in HBSS/HEPES without IBMX and subsequently for 40 min with bovine FSH (Sigma) and the compound in HBSS/HEPES supplemented with 1 mM IBMX at 37 C. The levels of cAMP in cells incubated in HBSS/HEPES without IBMX were subtracted in all experiments. After aspiration of the incubation medium, cells were lysed using lysis buffer of the cAMP-Screen Direct system (Applied Biosystems, Foster City, CA). The cAMP content of the cell lysate was determined using the method described in the manufacturer's protocol. The chemiluminescence signal was measured in a VICTOR3 V 1420 multilabel counter (PerkinElmer, Norwalk, CT). The potencies (EC50 and IC50) of the ligands were obtained from dose-response curves by data analysis with GraphPad Prism 4 for Windows.

Follicle-stimulating hormone receptor (Homo sapiens), sequence (P23945 whole entry, looked up): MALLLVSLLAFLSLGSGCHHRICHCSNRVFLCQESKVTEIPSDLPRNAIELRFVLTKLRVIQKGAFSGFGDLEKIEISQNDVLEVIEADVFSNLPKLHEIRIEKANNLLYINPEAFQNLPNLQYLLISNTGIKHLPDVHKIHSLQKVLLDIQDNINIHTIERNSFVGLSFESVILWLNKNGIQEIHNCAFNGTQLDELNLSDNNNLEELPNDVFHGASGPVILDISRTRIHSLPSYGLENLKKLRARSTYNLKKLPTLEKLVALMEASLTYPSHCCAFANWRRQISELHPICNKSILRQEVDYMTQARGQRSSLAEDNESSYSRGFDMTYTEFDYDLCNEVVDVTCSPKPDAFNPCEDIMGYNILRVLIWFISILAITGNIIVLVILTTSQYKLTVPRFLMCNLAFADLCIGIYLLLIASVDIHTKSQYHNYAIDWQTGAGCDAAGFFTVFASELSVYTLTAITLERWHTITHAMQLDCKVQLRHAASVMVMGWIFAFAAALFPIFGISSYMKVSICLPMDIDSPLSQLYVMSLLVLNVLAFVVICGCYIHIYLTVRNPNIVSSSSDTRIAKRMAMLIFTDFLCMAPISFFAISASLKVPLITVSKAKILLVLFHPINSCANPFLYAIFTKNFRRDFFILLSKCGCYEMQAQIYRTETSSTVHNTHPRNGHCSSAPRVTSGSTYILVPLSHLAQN

How did the IC50 turn out when `COc1ccc(C2Nc3ccccc3C(=O)N2Cc2cccnc2)cc1COc1c(C)cccc1C` (stereo unspecified) was run?
Its IC50 is 32.7 µM (active).

With `Cc1cccc(C)c1OCc1cccc(C2Nc3ccccc3C(=O)N2Cc2ccco2)c1` (stereo unspecified) as the compound, how does the IC50 read?
Its IC50 is 8.2 µM (active).

With `CCc1cccc(CC)c1OCc1cc(C2Nc3ccccc3C(=O)N2Cc2ccco2)ccc1OC` (stereo unspecified) as the compound, how does the outcome read?
Its outcome is “inactive”.

How did the IC50 turn out when `COc1ccc(C2Nc3ccccc3C(=O)N2Cc2ccco2)cc1COc1c(C)cccc1C` (stereo unspecified) was run?
The IC50 was 4.55 µM (active).

With `COc1ccc(C2Nc3ccccc3C(=O)N2Cc2ccco2)cc1CSc1c(C)cccc1C` (stereo unspecified) as the compound, how does the IC50 read?
The IC50 was 14.6 µM (active).

For `COc1ccc(C2Nc3ccccc3C(=O)N2Cc2ccco2)cc1COc1c(C)cc(NC(C)=O)cc1C` (stereo unspecified), which outcome is on record?
The outcome was “inactive”.
